LMP1 NFkB inh = EBV LMP1-driven NF-kappaB luciferase reporter inhibitors, primary screen, cell-based, luminescence, single point | AID 504558, 2011 | LMP1-induced NF-kappaB luciferase reporter cells | inhibition, % at 12.5 µM | actives 0.69% (n = 350,000); in the data active = inhibition above about 41%; inconclusive = no clear call, values can overlap the other calls;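 note: 0% = neutral control wells and 100% = reference inhibitor control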
TWEAK-Fn14 inh = inhibitors of TWEAK-Fn14 signaling, primary screen, luciferase reporter cells, uHTS; TWEAK-stimulated Fn14 reporter cells, luciferase luminescence, 8 h; inhibition, % at 10 µM; actives 2% (n = 360,000); in the data active = inhibition above about 50%
Peg3 promoter = Peg3 promoter-driven luciferase inhibitors, primary screen, cell-based, HeLa, luciferase luminescence; HeLa PEG-Prom luciferase reporter, overnight; inhibition, % at 20 µM; actives 1.7% (n = 360,000); AID 588405, 2011;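 active = inhibition of at least 50% at 20 µM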
TROY NFkB inh = inhibitors of TROY-driven NF-kB signaling, primary screen, Q293 LMP1-TROYcd cells, NF-kB luciferase, uHTS. Q293 LMP1-TROYcd NF-kB luciferase reporter, 4 h. inhibition, % at 10 µM. actives 0.98% (n = 360,000);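 active = compounds whose plate-normalised and pattern-corrected inhibition of the luciferase reporter signal at the single screening dose is 50% or more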
HIF-2a block = HIF-2a reporter inhibitors, primary screen, luminescence, 786-0 RCC cells. inhibition, % at 18.8 µM. AID 624352, 2012. 786-0 RCC cells HIF-2a reporter, luciferase luminescence, overnight. actives 0.72% (n = 360,000);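 active = inhibition of the luminescence signal of 40% or more relative to plate controls, in a single-dose primary screen at 18.75 µM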
MITF TRPM1 inh = inhibitors of MITF-dependent TRPM1 promoter reporter, primary screen, cell-based, SK-MEL-5, single point, luciferase | SK-MEL-5 TRPM1 promoter luciferase, 24 h | inhibition, % at 12.5 µM | actives 0.83% (n = 330,000) | AID 488899, 2010;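 active = mean inhibition across replicates of 60% or more, whatever share of single replicates reaches that level; inconclusive = some that reach 60%, reason not given; inactive = mean inhibition across replicates below 60%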
Mdm2-MdmX confirm = retested Mdm2-MdmX interaction blockers, confirmation, cell-based, luminescence, single concentration, set 2. shares compounds with HIF-2a block. SaOS-2 split-luciferase Mdm2/MdmX complementation. inhibition, % at 8 µM. actives 99% (n = 740);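 active = mean inhibition of the luminescence signal across two replicates at or above 26 percent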
Target sequence (O15151 whole entry, looked up): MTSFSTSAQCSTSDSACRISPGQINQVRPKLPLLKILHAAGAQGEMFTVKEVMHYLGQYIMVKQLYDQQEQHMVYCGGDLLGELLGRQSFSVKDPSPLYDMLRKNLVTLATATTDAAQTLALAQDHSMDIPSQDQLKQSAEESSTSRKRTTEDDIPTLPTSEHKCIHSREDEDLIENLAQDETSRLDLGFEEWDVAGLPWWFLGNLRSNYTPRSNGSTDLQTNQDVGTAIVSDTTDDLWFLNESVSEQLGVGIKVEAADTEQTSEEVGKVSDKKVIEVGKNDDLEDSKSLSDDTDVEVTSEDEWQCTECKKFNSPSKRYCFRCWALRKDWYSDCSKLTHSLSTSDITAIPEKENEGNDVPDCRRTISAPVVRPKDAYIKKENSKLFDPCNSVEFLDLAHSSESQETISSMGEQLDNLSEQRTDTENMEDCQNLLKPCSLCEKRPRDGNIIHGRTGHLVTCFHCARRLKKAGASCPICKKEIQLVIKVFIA
Target sequence (Q00987 whole entry, looked up): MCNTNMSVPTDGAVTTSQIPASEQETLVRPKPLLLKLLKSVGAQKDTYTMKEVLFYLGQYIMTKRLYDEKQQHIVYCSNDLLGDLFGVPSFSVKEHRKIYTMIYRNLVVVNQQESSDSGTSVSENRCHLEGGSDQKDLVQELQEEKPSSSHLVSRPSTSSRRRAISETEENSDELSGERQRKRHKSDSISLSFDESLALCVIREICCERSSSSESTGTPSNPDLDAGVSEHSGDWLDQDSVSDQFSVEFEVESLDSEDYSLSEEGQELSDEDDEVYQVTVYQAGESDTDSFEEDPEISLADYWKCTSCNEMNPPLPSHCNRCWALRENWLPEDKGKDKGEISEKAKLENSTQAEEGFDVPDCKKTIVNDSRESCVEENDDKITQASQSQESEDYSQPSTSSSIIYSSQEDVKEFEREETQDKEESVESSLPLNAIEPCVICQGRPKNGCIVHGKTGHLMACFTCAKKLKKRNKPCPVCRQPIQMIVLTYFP
HIF-2a conf = HIF-2a reporter inhibitor retest, confirmation, luminescence, 786-0 RCC cells. shares compounds with HIF-2a block. HIF-2a luciferase reporter luminescence, overnight. inhibition, % at 18.8 µM. actives 56% (n = 1,800). AID 651580, 2012;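 active = mean inhibition across four replicates of at least 40 percent at the single tested concentration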
HIF-1a counter = HIF-1a luciferase reporter signal reduction – MiaPaCa-2 cells, single concentration, counter-screen for HIF-2a inhibitor project, confirmation | shares compounds with HIF-2a block | MiaPaCa-2 HIF-1a luciferase reporter, desferoxamine, overnight | inhibition, % at 18.8 µM | actives 72% (n = 1,800) | AID 651589, 2012;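 active = mean inhibition of the reporter signal across four replicates at the single tested dose of 50% or more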
Active calls of the source: *; ? = inconclusive; . = no result given. Only some compounds are listed: those with a hit (about 4% of all), similar ones and a draw of the others.

SMILES	LMP1 NFkB inh	TWEAK-Fn14 inh	Peg3 promoter	TROY NFkB inh	HIF-2a block	MITF TRPM1 inh	HIF-2a conf	HIF-1a counter	others
CNc1cc(C)c(C#N)c2nc3ccccc3n12	-5	-2	10	-38	10	-12	.	.
CCOc1cc(C=NNC(=O)c2cccc(S(=O)(=O)N3CCCC3)c2)ccc1O	7	2	-4	11	10	4	.	.
CC(=O)Oc1ccccc1C(=O)C=Cc1cccc([N+](=O)[O-])c1	18	83*	99*	20	89*	93*	94*	103*
Cn1nnnc1N=N/C(=N/Nc1ccccc1)c1ccccc1	60*	-10	52*	-46	-74	9	.	.	Mdm2-MdmX confirm=91*
COc1ccc(C(=O)Nc2ccc(Cl)c(S(=O)(=O)N3CCOCC3)c2)cc1	18	38	39	40	-19	11	.	.
O=C(Nc1ccc(Nc2ccncc2)cc1)c1ccc([N+](=O)[O-])cc1	17	-11	80*	10	48*	86*	-23	27
CC(C)c1ccc(-n2nnnc2SCC(=O)NC2CC2)cc1	-4	14	-16	-2	-21	-41	.	.
COc1ccccc1C1/C(=C(\O)c2ccc3c(c2)OCCO3)C(=O)C(=O)N1Cc1cccnc1 (stereo not drawn)	1	4	-4	-18	-4	11	.	.
CC(C)(C)[C@@H]1COC(=O)[C@H](Cc2ccc(F)cc2)C/C=C\C[C@@H](CC(=O)NCCO)C(=O)N1	6	1	-4	2	1	1	.	.
CCN(CC)CCNC(=O)c1cc(-c2cccnc2)nc2ccc(S(=O)(=O)N3CCC(C)CC3)cc12	-10	14	72*	23	64*	88*	-1	100*	Mdm2-MdmX confirm=102*
COc1cc(Nc2nc3c(N)cc(C(F)(F)F)cc3nc2-c2ccccc2)cc(OC)c1OC	-10	17	-51	14	-76	-13	.	.
CC(C)NC(=O)/C(C#N)=C/c1cccc(NC(=O)c2ccccc2Cl)c1	14	38	9	20	48*	7	34	15
COCCn1c(=O)[nH]c(=O)c2c1nc(-c1ccc(-c3ccc(Cl)cc3[N+](=O)[O-])o1)n2Cc1ccccc1	5	25	44	0	-9	22	.	.
Oc1ccc(-c2cc(-c3ccc(O)cc3)nc(-c3ccccc3)n2)cc1	-1	44	31	54*	66*	1	-32	104*
Cc1cnc(C(=O)NCC(=O)Nc2ccccc2Br)cn1	7	-14	-32	15	-47	-5	.	.
CC(C)c1c(C(=O)Nc2ccccc2)c(-c2ccccc2)c(-c2ccc(F)cc2)n1CC[C@@H](O)C[C@@H](O)CC(=O)O	.	-4	19	-9	40*	.	27	-34
Cc1ccc(NC(=O)c2cc3ccccc3oc2=O)cc1S(=O)(=O)N(C)C	64*	102*	77*	90*	81*	76*	88*	88*
O=C(NCc1ccccn1)C(=O)Nc1cc2c3c(c1)CC(=O)N3CCC2	-2	0	-7	14	4	4	.	.
N#Cc1cccnc1N1CCN(C(C(=O)NC2CCCC2)c2ccc(F)cc2)CC1 (stereo not drawn)	.	.	.	.	-2	.	.	.
COc1cc2c(cc1OC)C(C1C(=O)CC(C)CC1=O)N(C(=O)CCl)CC2 (stereo not drawn)	-2	0	-2	5	12	-4	.	.
COc1cc(C(Nc2ccccn2)c2ccc3ccc(C)nc3c2O)cc(OC)c1O (stereo not drawn)	33	46	102*	10	94*	28	.	.	Mdm2-MdmX confirm=102*
S=C(N/N=C/c1ccc2ncccc2c1)Nc1ccccc1	23	38	-27	31	48*	21	-24	63*
COc1ccc(/C=C/c2cc(-c3ccc(C)cc3)o[n+]2C)cc1	11	58*	67*	26	43*	88*	54*	103*	Mdm2-MdmX confirm=102*
O=C(CN1C(=O)/C(=C\C=C\c2ccccc2)SC1=S)Nc1ccc(F)cc1	6	-25	-8	-26	6	-1	.	.
O=c1cc(-c2c(F)c(F)c(F)c(F)c2F)oc2ccccc12	-12	6	84*	66*	62*	33	33	80*
SMILES	LMP1 NFkB inh	TWEAK-Fn14 inh	Peg3 promoter	TROY NFkB inh	HIF-2a block	MITF TRPM1 inh	HIF-2a conf	HIF-1a counter	others
N#C/C(=N\Nc1cccc2ccccc12)c1nnc2n1CCCCC2	6	-34	-37	-41	-58	-9	.	.
COc1cccc(/C=C2/CCC(CN(C)C)C2=O)c1 (stereo not drawn)	-22	86*	96*	10	60*	97*	21	103*
N=c1n(CCN2CCCCC2)c2ccccc2n1CC(=O)c1ccc(Cl)c(Cl)c1	.	-16	34	-24	-28	.	.	.
CCC(C)(C)c1ccc(OCCCC[n+]2cccc(C)c2C)c(C(C)(C)CC)c1	7	52*	107*	39	88*	71*	77*	107*	Mdm2-MdmX confirm=103*
CC1(C(=O)NCC2CC2)Cc2c(-c3ccc4c(c3)OCO4)ccnc2O1 (stereo not drawn)	.	12	21	13	12	.	.	.
Cc1ccc(NC(=O)c2sc3nc(C)nc(N4CCN(c5ccccn5)CC4)c3c2C)c(C)c1	4	15	16	14	15	-12	.	.
CCOc1ccc(CNC(=O)c2cc3oc4ccccc4c3n2C)cc1	22	-45	-25	-23	-83	-13	.	.
CCC(C)[C@H](N)C(=O)N[C@H]1CCC2C3CC=C4C[C@@H](O)CC[C@]4(C)C3CC[C@@]21C (stereo partly drawn)	-11	11	110*	0	86*	.	-1	50*
CCN(C[C@H]1N[C@@](Cc2ccccc2)(C(=O)OC)[C@H]2C(=O)N(Cc3ccccc3)C(=O)[C@@H]12)C(=O)Nc1ccc(Cl)cc1	-1	14	-75	-37	-284	-13	.	.
O=C1C(=O)N(CCCO)C(c2ccc(Br)cc2)/C1=C(\O)c1ccc(Br)cc1 (stereo not drawn)	4	-20	0	0	2	3	.	.

Bioassay records: PubChem BioAssay, several laboratories
